Screening results (PubChem)
In the library only some 3% were active in any assay of this set; here they are far more common.
SENP7 inh – SENP7 protease inhibition | inhibition, % at 5 µM | AID 434973 | Q9BQF6 | recombinant SENP7, Z-RLRGG-aminoluciferin luminescence, 40 min | hit rate 1.5% among 330,000;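 active = inhibition above about 50% at the single test dose, limit read from the data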;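 note: plate controls were DMSO with enzyme for no effect and no enzyme buffer wells for full effect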
Target sequence (Q9BQF6 706-1050 limits assumed): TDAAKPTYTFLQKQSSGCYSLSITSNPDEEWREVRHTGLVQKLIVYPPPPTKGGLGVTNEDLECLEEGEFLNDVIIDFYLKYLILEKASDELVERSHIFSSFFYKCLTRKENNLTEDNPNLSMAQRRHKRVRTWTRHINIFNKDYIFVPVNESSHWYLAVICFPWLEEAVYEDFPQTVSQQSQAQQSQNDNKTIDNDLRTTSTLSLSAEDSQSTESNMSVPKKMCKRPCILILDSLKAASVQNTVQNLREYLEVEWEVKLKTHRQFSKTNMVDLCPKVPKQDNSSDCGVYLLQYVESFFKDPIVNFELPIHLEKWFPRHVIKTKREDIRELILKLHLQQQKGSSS
TRAIL sens C8 – sensitizes caspase-8 expressing cells to TRAIL | NB7+C8 cells + TRAIL, ATPlite viability luminescence | inhibition (viability loss, TRAIL sensitization), % at 10 µM | hit rate 1% among 360,000 | AID 624354;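 active = compounds causing at least 50% loss of cell viability in the single-dose screen, relative to plate controls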
PPC-1+TRAIL kill – kills PPC-1 cancer cells in the presence of TRAIL; PPC-1 cells + TRAIL, ATPLite viability luminescence; cell killing (% activity), % at 4 µM or 5 µM; hit rate 0.41% among 220,000; AID 1443;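 active = cell killing above 50% in the first pass at 4 µM, then a duplicate retest at 5 µM averaging 50% or more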;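 note: plate controls were cells with TRAIL plus DMSO for no effect and medium-only wells lacking cells for full effect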
SENP6 block – SENP6 protease inhibition; inhibition, % at 10 µM; hit rate 1.8% among 330,000; Recombinant SENP6 catalytic domain, aminoluciferin luminescence; Q9GZR1; AID 2599;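 active = inhibition above about 50% at the single tested dose, limit read from the data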;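 note: plate controls were DMSO wells with enzyme for no effect and DMSO wells lacking enzyme for full effect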
SENP8 block-1 – blocks human SENP8 cleavage of Nedd8 substrate | hit rate 0.64% among 360,000 | inhibition, % at 20 µM | recombinant SENP8, Nedd8 substrate fluorescence | AID 602440; in the data active = inhibition mostly above about 40%, no sharp cut-off; inactive = mostly below about 27%
Target sequence (Q96LD8 whole entry, looked up): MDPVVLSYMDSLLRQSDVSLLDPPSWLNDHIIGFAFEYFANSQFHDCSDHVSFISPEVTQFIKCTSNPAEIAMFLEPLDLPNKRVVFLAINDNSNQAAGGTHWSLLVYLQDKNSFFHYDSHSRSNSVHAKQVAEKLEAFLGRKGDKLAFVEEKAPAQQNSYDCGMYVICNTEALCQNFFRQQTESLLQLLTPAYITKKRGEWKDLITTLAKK
SENP8 block-2 – blocks the human protease SENP8; inhibition, % at 10 µM; purified SENP8, Z-RLRGG-aminoluciferin cleavage, luminescence; Q96LD8; AID 2540; hit rate 1.2% among 330,000; in the data active = inhibition above about 50%
An asterisk follows results filed as active; nt = no result given.

SMILES | SENP7 inh | TRAIL sens C8 | PPC-1+TRAIL kill | SENP6 block | SENP8 block-1 | SENP8 block-2
O=C(Nc1ccc(C(=O)N2CCOCC2)cc1)c1ccccc1Cl | nt | 11 | nt | nt | 14 | nt
Nc1cnnc(N/N=C\c2ccccc2)c1Cl | 21 | 49* | nt | 8 | -54 | -1
Cc1cc(=O)n(-c2ccc(C(=O)O)cc2)[nH]1 | 1 | -4 | 15 | 6 | 20 | -4
N#CC1=C2SCN(Cc3ccco3)CN2C(=O)CC1c1c(F)cccc1Cl (configuration not stated) | 6 | 5 | 10 | 0 | 36* | 11
COc1cccc(C=NNc2nnc(NN=Cc3cccc(OC)c3OC)c3ccccc23)c1OC | nt | 80* | nt | nt | -117 | nt
CC(=O)N1CCc2c(sc(NC(=O)c3ccc([N+](=O)[O-])o3)c2C(N)=O)C1 | nt | 62* | nt | nt | -11 | nt
Nc1nc(NCCO)nc(NC2CCCCC2)c1[N+](=O)[O-] | -11 | -20 | nt | -36 | 18 | -13
COc1ccccc1CN1CC(C(=O)NC2CCOCC2)CCC1=O (configuration not stated) | -5 | 0 | nt | -17 | 3 | -5
O=C(CCN1C(=O)S/C(=C\c2ccccc2)C1=O)N1CCCCC1 | -5 | 5 | nt | -6 | 15 | -6
COc1cccc(-c2nc(-c3ccc(NC(=O)c4cccnc4)cc3)no2)c1 | 5 | 9 | -19 | -5 | 23 | -6
COc1ccccc1C(=O)O/N=C(\N)c1ccc(Cl)cc1 | 24 | 27 | 23 | -1 | 0 | 13
O=C(O)c1ccccc1NSc1ccccc1[N+](=O)[O-] | -7 | -10 | 4 | -17 | 6 | -8
COc1ccc(C=NNC(=O)NN=Cc2ccc(OC)c(OC)c2)cc1OC | nt | 72* | nt | nt | -7 | nt
CC(C)Nc1nc(NCCN2CCCC2)c2sc(-c3ccccc3)cc2n1 | nt | -17 | nt | nt | -228 | nt
COc1cc(OC)cc(-c2nnc(NC(=O)c3ccc4c(c3)OCCO4)o2)c1 | -1 | 14 | nt | 3 | -5 | -4
N#C/C(=N/Nc1ccccc1[N+](=O)[O-])C(N)=S | 12 | 6 | 6 | -13 | 45* | -11
COc1ccc(C(=O)Nc2ccc(N3CCCC3)cc2)cc1 | 2 | -12 | 15 | -12 | -12 | -4
CC(=O)N1CC2(c3ccccc3)CN(C(C)=O)CC(c3ccccc3)(C1)C2=O | 0 | 1 | -11 | 70* | 16 | 1
COc1ccc(C(=O)Nc2ccccc2C(=O)Nc2ccccc2C(=O)O)cc1 | -12 | 59* | nt | 23 | -15 | -16
Cc1ccsc1/C=N\NC(=O)c1cc(C(C)(C)C)[nH]n1 | -13 | 7 | 33 | -17 | 7 | -25
C/C(=N\NC(=O)c1ccc2c(c1)OCO2)c1ccc(NC(=O)CCCC(=O)O)cc1 | 5 | -6 | nt | 0 | 13 | -6
C=CCNC(=O)CN1CCN(C(c2ccccc2)c2ccccc2)CC1 | -2 | 10 | nt | 10 | 2 | 2
CC(C)C[C@H](N)C(=O)N1CCC(C(=O)N[C@H](C(=O)NCc2ccc(F)cc2)C(C)C)CC1 | -8 | 6 | nt | -17 | 8 | -5
Cc1ccc2c(c1)-c1nc3ccccc3cc1C2=NC1CCCCC1 | nt | 51* | 25 | nt | 9 | nt
CCOc1cccc(C=NNc2ccc(S(=O)(=O)Nc3ccccc3C(=O)O)cc2[N+](=O)[O-])c1O | -5 | -9 | nt | 12 | 19 | -9
SMILES | SENP7 inh | TRAIL sens C8 | PPC-1+TRAIL kill | SENP6 block | SENP8 block-1 | SENP8 block-2
CC1CCN(CCCNC(=O)CCNC(=O)Cn2cnc3ccccc3c2=O)CC1 | 8 | -2 | nt | 2 | 14 | -1
CC(C)Cc1csc(NC(=O)c2ccc(F)cc2)c1C(=O)O | 2 | 3 | -8 | 89* | -49 | 84*
Cc1ccccc1NC(=O)N1CCNC(=O)C1CC(=O)Nc1cc(Cl)ccc1Cl (configuration not stated) | -7 | -21 | nt | -6 | 12 | -3
Cc1ccc(C(=O)NN=Cc2ccc3c(c2)OCO3)cc1 | nt | 33 | nt | nt | -127 | nt
O=C(NC1CCS(=O)(=O)C1)c1cccc(S(=O)(=O)N2CCCC2)c1 (configuration not stated) | 1 | 1 | 19 | 8 | -2 | 0
O=C(/C=C/c1cccs1)N1CCc2ccccc21 | 98* | 56* | 58* | -3 | 33 | 93*
Cc1nn(Cc2c(Cl)cccc2Cl)c(C)c1NC(=O)c1cn(-c2ccccc2)nc1-c1ccccc1 | 3 | 76* | 30 | 5 | 11 | 9
COc1ccc(Oc2c(Cl)cnn(-c3ccc(C)cc3)c2=O)cc1 | -13 | 61* | 16 | -20 | 12 | -3
Cc1ccc(CNc2ccc(N3CCOCC3)cc2)s1 | -9 | 68* | 15 | 16 | -82 | -8
C#CCSc1nnc(-c2sc(-c3ccccc3)nc2C)n1C | -5 | 80* | -4 | 5 | -279 | -14
Cc1ccsc1C(=O)Nc1ccc(F)c([N+](=O)[O-])c1 | 71* | 14 | 23 | 77* | 9 | 53*
CC(C)NC(=O)COc1coc(CN2CCN(c3ccccc3)CC2)cc1=O | 2 | 1 | nt | -10 | 9 | 0
Cc1nnc(SCC(=O)NC2(C#N)CCCCC2)n1N | nt | 0 | nt | nt | 6 | nt
COc1cccc(CNC(=O)Cc2ccc(NC(=O)C3=C(C)OCCS3)cc2)c1 | -5 | 56* | nt | -10 | 4 | -4
N#Cc1cccc(NC(=O)CSc2nnc(C3CC3)n2C2CC2)c1 | 6 | -9 | nt | 2 | 10 | 1
O=C(O)C1Nc2c(O)cc(Cl)c([N+](=O)[O-])c2C2C=CCC12 (configuration not stated) | 9 | 2 | 1 | -34 | 46* | 8
O=C1c2ccccc2C(=O)N1/N=C/c1ccc(O)c(O)c1O | nt | -7 | 2 | nt | 83* | nt
CCOC(=O)c1[nH]c(C)c(C(=O)c2ccc(C)cc2)c1C | -3 | -41 | -7 | -29 | 15 | -9
Cc1cccc(NC(=O)c2c(O)c3ccccc3[nH]c2=O)c1 | -1 | -1 | nt | -1 | -75 | -9
O=C(O)CSc1cc(NS(=O)(=O)c2ccc(Br)cc2)c2ccccc2c1O | nt | 48* | nt | nt | 31 | nt
CCOC(=O)N1CCN(C(=O)c2cc(-c3ccncc3)nc3ccccc23)CC1 | 1 | 28 | nt | 2 | 9 | -7
O=C(Nc1ncc2c(n1)CC(c1ccco1)CC2=O)c1ccccc1 (configuration not stated) | 2 | 0 | 58* | -14 | 30 | 2
CCOc1ccc(NC(=O)Nc2ccccc2SC)cc1 | 99* | 43 | 24 | 98* | 2 | 95*
